Experimental findings from PubChem BioAssay (NCI) are described below.

Assay [1] can be described thus: NCI Yeast Anticancer Drug Screen. Data for the rad50 strain (AID 155).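 Also: 0% = growth of vehicle-only cultures of the same strain.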 The settings on record: S. cerevisiae rad50 strain growth inhibition; at 50.0 µM; hits give high values. A digest of the protocol:
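Compounds were tested on a yeast strain with an engineered DNA damage repair alteration; the reported value is growth inhibition normalised to vehicle treatment.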

The nature of assay [2]: NCI Yeast Anticancer Drug Screen. Data for the mec2-1 strain (AID 157). The settings on record: S. cerevisiae mec2-1 strain, at 50.0 µM, hits give high values. Summed up:
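Strain: mec2-1 (DNA repair/cell cycle alteration). Compound exposure, then growth measured; inhibition expressed relative to vehicle.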

Assay [3] is described as follows: NCI Yeast Anticancer Drug Screen. Data for the sgs1 mgt1 strain (AID 161).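 Also: 0% = growth of cultures given vehicle only.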 The settings on record: S. cerevisiae sgs1 mgt1 strain, at 50.0 µM, hits give high values. A digest of the protocol:
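Read-out: growth inhibition vs vehicle controls. Cells: mutant yeast strain deficient in DNA damage repair.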

Assay [4] is described as follows: NCI Yeast Anticancer Drug Screen. Data for the cln2 rad14 strain (AID 165).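 Also: 0% = growth equal to vehicle treated cultures.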 The settings on record: S. cerevisiae cln2 rad14 strain, at 50.0 µM, hits give high values. A digest of the protocol:
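Compounds are applied to the cln2 rad14 yeast strain, and growth is then compared with that of vehicle-treated cultures to give inhibition.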

The nature of assay [5]: NCI Yeast Anticancer Drug Screen. Data for the bub3 strain (AID 167). The settings on record: S. cerevisiae bub3 mutant strain, at 50.0 µM, hits give high values. A digest of the protocol: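 Growth of a checkpoint-deficient yeast mutant is measured after compound exposure. Values represent inhibition relative to vehicle.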
Assay [6] in a line: NCI Yeast Anticancer Drug Screen. Data for the mlh1 rad18 strain (AID 175). The settings on record: S. cerevisiae mlh1 rad18 strain growth inhibition; at 50.0 µM; hits give high values. A digest of the protocol: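 Read-out is yeast growth inhibition, calculated against vehicle-only controls. The compound was applied to a strain engineered with DNA damage repair alterations.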

This is part of a sample that, as a whole, favours compounds with a hit. Of some 79,000 tested, about 15% had one in any assay. Values without a mark were called inactive. Activity calls are given as the source filed them. Rule as the data show it: active = growth inhibition above about 70%; inactive = the rest. Where a SMILES comes first, the peptide text is derived from it. The star is where a group is joined. Cbz = O=C(OCc1ccccc1)*; Bn = c1ccc(C*)cc1

`CCCCCCCOCC(=O)O`: the growth inhibition in assay [1] is 10%; in assay [2], -5.8%; in assay [3], 3.6%; in assay [4], -30.2%; in assay [5], 1.25%; in assay [6], 17.6%.

As to `CC(C)=C1C(=O)C[C@]2(C)C[C@H]3/C(=C(/C)CCC12)CC[C@@]3(C)O` (stereo partly specified), the growth inhibition was 46.5% in assay [1]; -1.25% in assay [2]; 2% in assay [3]; 28.6% in assay [4]; -6.05% in assay [5]; -8.4% in assay [6].

For `C=CCc1ccc(O)c(OC)c1`, the growth inhibition in assay [1] is 36%; in assay [2], -3.25%; in assay [3], -10.4%; in assay [4], 9.7%; in assay [5], 26.4%; in assay [6], 25%.

In the case of `Cc1c(Cl)cccc1NC(=O)Oc1ccc(Cl)cc1`, the growth inhibition was 1.75% in assay [1]; -2.75% in assay [2]; -5.6% in assay [3]; -7.45% in assay [4]; -9.7% in assay [5]; -4.05% in assay [6].

`COc1ccc2c(c1)CCC1C2CCC2(C)C(=O)C(n3cnc4c(=S)nc[nH]c43)CC12` (stereo unspecified): the growth inhibition was 42.3% in assay [1]; 24.4% in assay [2]; 50% in assay [3]; 34.5% in assay [4]; 14.2% in assay [5]; 51.8% in assay [6].

Consider `CCCCCOC(=O)c1cc2ccccc2cc1O`, for which the growth inhibition was -3% in assay [1]; -8.05% in assay [2]; -8.95% in assay [3]; -39.6% in assay [4]; 30.1% in assay [5]; -7.8% in assay [6].

For the compound `CCCCn1cnc2ccc3[nH]c(C)nc3c2c1=O`, the growth inhibition was 29.4% in assay [1]; -4.85% in assay [2]; 34.1% in assay [3]; -3.55% in assay [4]; -6.35% in assay [5]; 21.4% in assay [6].

In the case of `Nc1ncc2c(n1)SCC2`, the growth inhibition in assay [1] was -10.3%; in assay [2], -5.8%; in assay [3] it was -8.25%; in assay [4] it was -19.7%; in assay [5], -17.6%; in assay [6] it was -19.6%.

On to `O=C(C(=Nc1ccccc1)C(=Nc1ccccc1)C(=O)c1ccccc1)c1ccccc1`, for which the growth inhibition was 78.8% (active) in assay [1]; 32.1% in assay [2]; 55.2% in assay [3]; 8.5% in assay [4]; 15.3% in assay [5]; 37% in assay [6].

As for `CC1(C)OCC(Cc2ccc3c(c2)OCO3)CO1`, the growth inhibition in assay [1] was 1.7%; in assay [2] it was -11.1%; in assay [3], -5.75%; in assay [4], -32.2%; in assay [5], 22.5%; in assay [6], 2.25%.

Consider `CCOC1=NC(C)C(C)N1` (stereo unspecified), for which the growth inhibition in assay [1] was -5.1%; in assay [2] it was -11.1%; in assay [3], -13.4%; in assay [4], 9.05%; in assay [5], 6.25%; in assay [6], -21.1%.

Consider `Cc1ncc([N+](=O)[O-])n1CCNC(=O)CCn1ccnc1[N+](=O)[O-]`, for which the growth inhibition is 10.2% in assay [1]; -43.7% in assay [2]; -49.6% in assay [3]; 1.1% in assay [4]; -18.7% in assay [5]; -22.9% in assay [6].

`CCCCCCCCCCCCNc1ncnc2c1cnn2C`: the growth inhibition is -9.1% in assay [1]; -14.4% in assay [2]; -1.25% in assay [3]; -47.2% in assay [4]; 23.9% in assay [5]; -25.2% in assay [6].

On to `Cc1ccc(O)c(C2CC(C#N)CCN2C)c1` (stereo unspecified), for which the growth inhibition in assay [1] is -0.65%; in assay [2] it was -12.2%; in assay [3], -16.5%; in assay [4] it was -6.35%; in assay [5] it was -18.9%; in assay [6], -7.3%.

As for `NCC(=O)N[C@H]1c2ccsc2/C(=N/O)[C@H]1O`, the growth inhibition in assay [1] is 3.1%; in assay [2] it was 5.95%; in assay [3] it was 3.65%; in assay [4] it was 11.3%; in assay [5], -10.2%; in assay [6], 33.2%.

On to `CC(C)C(NC(=O)C(CSCc1ccccc1)NC(=O)OCc1ccccc1)C(N)=O` (stereo unspecified) (Cbz-Cys(Bn)-Val-NH2; configuration not given here), for which the growth inhibition in assay [1] was 8.8%; in assay [2], 16.1%; in assay [3] it was 1.6%; in assay [4], -3.65%; in assay [5], -0.9%; in assay [6], 30.6%.

For `O=C(Nc1ccc(S(=O)(=O)N2CCCCC2)cc1)OC1CCCCCC1`, the growth inhibition in assay [1] is 10.1%; in assay [2], 1.1%; in assay [3], -8.5%; in assay [4], 14.5%; in assay [5] it was -4.05%; in assay [6] it was 10.6%.

As to `COc1ccc(C(=O)C(C)(CCC#N)CCC#N)cc1`, the growth inhibition was -10.3% in assay [1]; -6.3% in assay [2]; 3.25% in assay [3]; -44.6% in assay [4]; 14.3% in assay [5]; 2.3% in assay [6].

For the compound `CCc1cccc(CC)c1N1C(=O)C(=O)C(C(C)=O)C1=O` (stereo unspecified), the growth inhibition was -4.05% in assay [1]; -4.45% in assay [2]; 7.6% in assay [3]; -24.5% in assay [4]; -1.25% in assay [5]; 8.45% in assay [6].

Take `CCN(CC)C(=O)C1CCCCN1` (stereo unspecified): the growth inhibition in assay [1] was 1.65%; in assay [2] it was 2.6%; in assay [3] it was 3.1%; in assay [4], -43.2%; in assay [5] it was -11%; in assay [6], 6.65%.

Regarding `Cc1ccc(N=Nc2ccc(C)cc2NC(=S)Nc2ccccc2)cc1`, the growth inhibition in assay [1] was -11.2%; in assay [2], -0.95%; in assay [3], -12.3%; in assay [4], -20.9%; in assay [5], 7.7%; in assay [6] it was -8.75%.
